CDC25B-CDK2 inh: human CDC25B-CDK2/CyclinA binding inhibition; P30305+P24941; HTRF CDC25B-CDK2/CyclinA binding, anti-His/anti-Flag; stronger effect = higher value; z-score (concentration not given with the values); actives 0.72% (n = 94,000); AID 1259370; in the data active = z-score above about 3.2
TAR Tat displ: HIV-1 TAR-Tat binding disruption; HIV-1 TAR RNA, Tat peptide displacement FRET; stronger effect = higher value; z-score (concentration not given with the values); actives 0.6% (n = 100,000); active = z-score of 3 or more in at least 2 runs
* = called active by the depositor; / = not tested or not shown. The list is not random: actives were taken first. Their share in the collection is about 0.93%.

SMILES	CDC25B-CDK2 inh	TAR Tat displ
COc1ccc(-c2cc3nc(C)cc(NCC(C)C)n3n2)cc1OC	-0.86	2.6
CCOc1ccc(CN2CCN(Cc3ccc4c(c3)OCO4)CC2)cc1	8.4*	1.1
O=C(CSc1ccsc1[N+](=O)[O-])NC1CCCC1	-0.96	-0.7
COc1cc2nc(NCc3cccnc3)n3nc(-c4ccccc4)nc3c2cc1OC	-0.89	-0.79
CCCCC(CC)CNC(=O)C1CCC(Cn2c(=O)[nH]c3ccsc3c2=O)CC1 (stereo not drawn)	-1.4	-1.6
O=C1CCCc2cc(S(=O)(=O)N3CCN(c4ccccc4F)CC3)ccc2N1	/	0.27
CC1CCC(NS(=O)(=O)c2ccc3[nH]c(=O)ccc3c2)CC1 (stereo not drawn)	/	32*
CCC(=O)N1CCc2cc(Br)cc(S(=O)(=O)NCC3CCCN3CC)c21 (stereo not drawn)	4.5*	/
O=C1c2ccccc2-c2onc3c(N4CCN(C5CCCCC5)CC4)cc(NCCO)c1c23	-2.3	0.42
Nc1ccc2nc(N3CCN(CCOc4ccc(Cl)cc4)CC3)cc(C(=O)O)c2c1	/	-1.1
CCN1CCN(c2cc(NCCO)c3c4c(onc24)-c2ccccc2C3=O)CC1	1.1	15*
Cc1ccc(-n2nc3ccc(N)cc3n2)cc1Cl	-1.5	0.29
CCCCNc1nc(C(C)C)c2c(c1C#N)CC(C)(C)OC2	-2.5	-0.6
Cc1cc2oc(C(=O)Nc3ccc(S(=O)(=O)Nc4onc(C)c4C)cc3)cc(=O)c2cc1C	-0.43	4.4*
Nc1nc(-c2ccccc2)cc(-c2ccc(Cl)cc2)n1	2.8	0.72
Cc1ccccc1N1C(N)=NC(N)=NC1(C)C	-0.13	/
Cc1ccc(CNc2nc(NCc3ccc(Cl)cc3)c3cnn(C)c3n2)cc1	/	0.58
FC(F)(F)c1cccc(-c2ccc(-c3nn4c(-c5ccco5)nnc4s3)o2)c1	1.4	/
COc1ccccc1-c1nc(SCc2cc(=O)n3nc(C(C)C)sc3n2)n[nH]1	/	0.15
Cc1cc(CNC(=O)NCCC(C)C)c(C)n1-c1ccc(F)cc1	/	0.94
Cc1ccc(N2CSC3=C(C#N)C(c4cccc(F)c4)CC(=O)N3C2)cc1 (stereo not drawn)	4.7*	-1.2
COc1ccc(C2=NC(c3cccnc3)NC(c3cc(Cl)ccc3O)C2)cc1 (stereo not drawn)	-1.2	-0.77
O=C(O)c1ccc([C@@H]2Nc3c(F)cccc3[C@@H]3C=CC[C@@H]32)cc1	2.2	9.4*
Cc1cc(N)c(-n2cc3c(c2-c2cccc(Br)c2)c(=O)n(C)c(=O)n3C)cc1C	0.27	0.05
CC(c1ccccc1)N1CSC2=C(C#N)C(c3ccc(F)cc3)CC(=O)N2C1 (stereo not drawn)	3	2.8
SMILES	CDC25B-CDK2 inh	TAR Tat displ
CC(C)CNc1cc(N2CCCC2)c2noc3c2c1C(=O)c1ccccc1-3	-1.2	0.45
CCOC(=O)N/N=C/c1csnn1	-0.25	/
COc1ccc(C2CC(=O)N3CN(c4ccc(Br)cc4)CSC3=C2C#N)c(OC)c1 (stereo not drawn)	6.4*	-1.8
CCC(C)NC(=O)C1=CC(c2ccc(F)cc2)=NS(=O)(=O)N1C (stereo not drawn)	-2.2	3.8*
CCc1c(C)c(C#N)c2nc3ccccc3n2c1NCCOCCO	-4.5	-0.84
Cc1cc(C)c(C(=O)Cn2c(NCCO)nc3ccccc32)cc1C	-0.51	2.6
CCc1ccc(NS(=O)(=O)c2ccc(/C=C/c3onc(C)c3[N+](=O)[O-])cc2)cc1	/	2.7
CCOC(=O)c1nn(-c2ccc(OC)cc2)c(=O)c2c(N)c(C#N)ccc12	-0.61	/
O=C(CCS(=O)(=O)c1ccc2c(c1)CCN2C(=O)C1CC1)Nc1cc(F)ccc1F	/	0.87
COC(=O)C1=C(C)Nc2[nH]c(=O)[nH]c(=O)c2C1c1ccc(Br)cc1 (stereo not drawn)	3.6*	1.1
Cc1nnc(SCCn2c(N3CCN(c4ccccc4)CC3)nc3c2c(=O)[nH]c(=O)n3C)s1	-0.02	0.14
CCOC(=O)c1ccc(NC(=S)NC(NC(=O)c2ccccc2Br)C(Cl)(Cl)Cl)cc1 (stereo not drawn)	1.8	/
O=C(CCc1nc2sc3c(c2c(=O)[nH]1)CCCCC3)NC1CCCC1	/	18*
CCOC(=O)c1ccc2c(c1)[C@@H]1C=CC[C@@H]1[C@H](c1ccc(C(=O)O)cc1)N2	1.6	8*
O=C(O)c1ccc2c(c1)[C@@H]1C=CC[C@@H]1[C@H](c1ccccc1Br)N2	-0.76	0.61
O=C(O)c1cc(N(Cc2ccccc2O)Cc2cc(O)ccc2O)ccc1O	/	34*
CCCN(CCC)C(=O)Nc1cn(CC(C)C)c(=O)c2ccccc12	/	1.9
Cc1oc2ncnc(N3CCOCC3)c2c1C(=O)NCCC(C)C	/	0.81
Cn1cc(-c2cc3n(n2)CCC(=O)N3CCCC(=O)NC2CCCc3ccccc32)c2ccccc21 (stereo not drawn)	/	-0.1
COc1ccc(Nc2nc(-c3ccccn3)cs2)cc1	-1.8	1.6
CC1(C)N([O-])C2=C(c3ccccc3C2=O)[N+](=O)C1(C)C	17*	/

Source: PubChem BioAssay (Center for Chemical Genomics, University of Michigan)
